# Measured values: PubChem BioAssay AID1852 (Sanford-Burnham Center for Chemical Genomics, 2009)
# In all, about 2,500 compounds went through this assay and about 1,100 (44%) were called active. The set was probably picked from earlier hits. Some of the results follow. Unmarked numbers belong to inactive results.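 Rule for the calls: active = inhibition above 50% at 4 µM in the single-point screen; inactive = inhibition of 50% or less.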
# Test: TNF-a-driven NF-kB reporter inhibitors, primary screen, selectivity assay for NOD1/NOD2 signaling inhibitor project, cell-based, HEK293T NF-kB-Luc, luminescence (AID 1852)
# Conditions: TNF-a induced, 14 h, at 4 µM, stronger effect = higher value
row,Structure (SMILES),inhibition
1,Cc1cc(C(=O)Nc2ccc(Cl)cc2)c(C)n1-c1ccccc1,56.3% (active)
2,Cc1nn(-c2ccccc2)c(Cl)c1C(=O)N1CCN(c2ncnc3c2cnn3-c2ccccc2)CC1,86.6% (active)
3,Oc1[nH]c2ccccc2c1N=Nc1nc(Nc2ccccc2)nc(N2CCOCC2)n1,12.6%
4,CCOc1ccc(-n2c(C)c(C(C)=O)c3cc(OC(C)=O)ccc32)cc1,78.7% (active)
5,O=C(NCc1cccnc1)/C(=C\c1ccc(-c2ccc(Cl)c(Cl)c2)o1)S(=O)(=O)c1ccccc1,109% (active)
6,C=CCn1c(O)c(N=NC(=S)Nc2ccc(OC)cc2)c2ccccc21,96.3% (active)
7,CC(C)c1ccc(-n2c(-c3ccccc3)c[n+]3c2CCc2ccccc2-3)cc1,86% (active)
8,C/C(=N\NC(=O)c1ccc(CN2CCc3ccccc3C2)cc1)c1ccccc1O,77.8% (active)
9,Cc1cc(C(=O)CSc2nc3ccccc3c(=O)n2C)c(C)n1Cc1ccc2c(c1)OCO2,69.5% (active)
10,COc1ccc(Nc2nc(C(=O)N3CCc4ccccc4C3)cs2)cc1,20.3%
11,CCc1ccc(S(=O)(=O)Nc2cc(SCC(=O)O)c(O)c3ccccc23)cc1,8%
12,Cc1ccc(NS(=O)(=O)c2ccc(C(=O)N3CCN(c4ncccn4)CC3)cc2)cc1,61.5% (active)
13,O=c1[nH]c(-c2ccccn2)nc2sc(-c3ccccc3)cc12,97.3% (active)
14,O=C(Nc1nnc(-c2ccc3c(c2)CCCC3)o1)c1ccccc1Cl,106% (active)
15,CS(=O)(=O)c1ccc(Sc2nc3ccccc3s2)c([N+](=O)[O-])c1,-1.5%
16,COc1ccc(CCNc2oc(COc3ccccc3Cl)nc2C#N)cc1OC,11.6%
17,NC(=O)c1ccc(N2CCN(S(=O)(=O)c3ccccc3)CC2)c([N+](=O)[O-])c1,5.1%
18,Cc1ccc(C(=O)NC(=C(Cl)Cl)S(=O)(=O)c2ccccc2)cc1,97.7% (active)
19,CC(C)(C)C(=O)/C(=C/c1ccc(Cl)cc1)n1cncn1,73.3% (active)
20,COc1ccc(C(=O)/C=C/C(=O)N(CC(=O)NC2CCCCC2)Cc2ccccc2OC)c(O)c1,33.1%
21,O=C(CSC1=NNC(c2ccccn2)S1)Nc1ccccc1 (stereo unspecified),50.1% (active)
22,CC1=C/C(=N\OS(=O)(=O)c2ccccc2)C=CC1=O,57.4% (active)
23,O=C(OCn1ncc(Br)c(Br)c1=O)c1ccc(F)cc1,86.5% (active)

row,Structure (SMILES),inhibition
1,O=C(COC(=O)/C=C/C(=O)OCC(=O)Nc1ccccc1F)Nc1ccccc1F,33.2%
2,C#Cc1ccc([C@@H]2C=C(C(=O)N3CCN(Cc4ccccc4)CC3)O[C@H](OCCCCO)C2)cc1,61.3% (active)
3,COc1ccc(NC(=O)C2CCN(c3ncnc4c3nc3n4CCCCC3)CC2)cc1Cl,43.2%
4,CC1CCc2c(sc(NC(=O)CSc3ncn[nH]3)c2C#N)C1 (stereo unspecified),68.2% (active)
5,CN1C(=O)/C(=C/c2cc(N=Nc3ccccc3)ccc2O)SC1=S,98.2% (active)
6,CN(C)S(=O)(=O)N1CCC(Oc2cccc(C(=O)NC3CCCCCC3)c2)CC1,54% (active)
7,O=C(Nc1cccc([N+](=O)[O-])c1)c1ccc2ccccc2c1O,32.8%
8,Cc1[nH]c(=O)c(C(=O)/C=C/c2ccccc2)c2c1CCCC2,92% (active)
9,Cc1ccc(S(=O)(=O)c2ncccc2[N+](=O)[O-])cc1,52.6% (active)
10,Cc1sc2ncnc(N3CCN(S(=O)(=O)c4ccc(Br)cc4)CC3)c2c1C,29.2%
11,COc1ccc(CNc2ncnc3ccccc23)cc1,65.6% (active)
12,O=C(Nc1ccc2nn(-c3ccccc3)nc2c1)c1ccc2c(c1)OCCO2,31.9%
13,CCN(CC)CCNC(=O)c1ccc(NC(=O)C2CCN(c3ncnc4sc(C)c(C)c34)CC2)cc1,43.8%
14,COc1cccc(-c2nnc3n2N=C(C(C)(C)C)CS3)c1,96.3% (active)
15,CC[n+]1cc(C)ccc1/C=C/c1ccc(N(C)C)cc1,57.1% (active)
16,Cc1ccc(NC(=O)Cc2cc(C(=O)O)c3ccccc3n2)c(C)c1,25.2%
17,O=C1CCSc2ccc(Cl)cc2N1Cc1cccc(Cl)c1,17.4%
18,O=C(O)c1cccc(N/N=C/c2cccs2)c1,-23%
19,Cc1c(Cc2ccccc2)c(=O)oc2cc(O)cc(O)c12,-8.9%
20,O=[N+]([O-])c1cc(-c2nc3nc4ccccc4nc3n2CCc2ccccc2)cc([N+](=O)[O-])c1,-12.4%
21,COc1ccc(-c2csc3nc(-c4ccccc4)oc(=O)c23)cc1OC,-3.3%
22,CCCc1nc(SCC(=O)N2CCC(Cc3ccccc3)CC2)c2c(=O)n(C)c(=O)n(C)c2n1,-11.3%
23,Cc1csc2c(N3CCN(C(=O)Nc4ccc(Cl)c(Cl)c4)CC3)ncnc12,52.5% (active)
